# From PubChem BioAssay
# PfHsp90 yeast 2 = inhibits growth of yeast expressing Plasmodium falciparum Hsp90. S. cerevisiae expressing PfHsp90, BacTiter-Glo ATP, 48 h; yeast lacking PDR1 and PDR3 efflux regulators. inhibition, % at 9.4 µM. actives 0.32% (n = 310,000);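 active = every replicate shows inhibition above about 80%, whatever the replicate mean, limit read from the data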;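 also: 0% = DMSO neutral controls and 100% = 20 µM radicicol positive controls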
# TIM10 inh = TIM10 yeast growth inhibition; S. cerevisiae TIM10 strain growth, BacTiter-Glo luminescence, 24 h; inhibition, % at 10 µM; actives 1.4% (n = 330,000);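 active = inhibition of 40% or more at the single tested concentration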;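 also: wild-type TIM10 isogenic control strain grown at permissive 25 °C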
# NALP1 inh = inhibitors of NALP1 inflammasome in yeast; S. cerevisiae NALP1/ASC/caspase-1 growth, X-gal OD620, 72 h; inhibition, % at 10 µM; actives 0.61% (n = 280,000); AID 2071; in the data active = inhibition mostly above about 24%, no sharp cut-off; inactive = mostly below about 32%
# tim23-1 inh = growth inhibitors of tim23-1 mutant yeast | actives 1.3% (n = 330,000) | S. cerevisiae tim23-1 growth, BacTiter-Glo luminescence, 24 h | inhibition, % at 20 µM;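 active = growth inhibition of the mutant yeast at or above 50%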;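 also: temperature-sensitive mutant grown at 25 °C; plate controls were DMSO-treated mutant yeast for no effect and medium wells lacking yeast for full effect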
# tim10-1 inh = growth inhibitors of tim10-1 mutant yeast; actives 2.2% (n = 330,000); inhibition, % at 20 µM; S. cerevisiae tim10-1 ts strain growth, BacTiter-Glo, 24 h;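 active = inhibition of at least 40%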;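 also: mutant grown at 25 °C; 0% = DMSO wells with yeast and 100% = wells holding no yeast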
# NALP3 yeast inh = blocks the NALP3 inflammasome reconstituted in yeast. Yeast reconstituted NLRP3/ASC/caspase-1, beta-gal luminescence, 24 h. inhibition, % at 10 µM. actives 0.39% (n = 330,000);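 active = inhibition of 50% or more; inactive = inhibition below 50%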;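 also: plate controls were induced DMSO wells for no effect and uninduced yeast grown without galactose for full effect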
# tim23-1 conf = confirmation of tim23-1 mutant yeast growth inhibitors; shares compounds with tim23-1 inh; S. cerevisiae tim23-1 growth, BacTiter-Glo luminescence, 24 h; inhibition, % at 20 µM; actives 83% (n = 4,400); AID 463218;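 active = inhibition above about 39% in either of two replicate wells at 20 µM, limit read from the data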;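 also: temperature-sensitive tim23-1 mutant grown at 25 °C; 0% = DMSO wells with yeast and 100% = medium wells without yeast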
# An asterisk follows results filed as active; . = no result given. Only some compounds are listed: those with a hit (about 4.2% of all), similar ones and a draw of the others.
SMILES,PfHsp90 yeast 2,TIM10 inh,NALP1 inh,tim23-1 inh,tim10-1 inh,NALP3 yeast inh,tim23-1 conf
COC(=O)c1c(NS(=O)(=O)Cc2ccccc2)sc2c1CCCC2,-2.9,21.3,28.6,57.6*,22.6,-10.5,51.7*
O=C(c1nc[nH]c1C(=O)N1CCc2ccccc2C1)N1CCc2ccccc2C1,-20.7,7.3,.,12.2,16.3,-7.0,.
COc1cccc(Nc2nc3ccc(OC)cc3s2)c1,-47.1,37.1,18.2,61.2*,18.1,25.6,57.2*
CC(C)N(Cc1ccccc1)C(=O)COC(=O)CCC(=O)c1ccc(F)cc1,.,-0.8,.,11.2,10.2,2.0,.
C[C@@]12C(=O)Nc3ccc(F)cc3C(=O)N1[C@H]1c3cc(Cl)ccc3OC[C@@H]1[C@@H]2c1ccccc1,-115.0,22.9,.,54.2*,20.3,-6.7,53.5*
CN(C#N)c1nc(Cl)nc(Nc2cccc(Cl)c2)n1,10.6,13.1,51.3,69.0*,39.8,10.3,-54.6
O=C(Nc1nc2ccc(S(=O)(=O)N3CCCCC3)cc2s1)C1CCCO1 (stereo not given),-10.1,33.5,7.1,52.5*,39.7,14.2,46.9*
COc1ccc(NS(=O)(=O)c2ccc3c(c2)N(C(C)=O)CCO3)c(OC)c1,-7.5,-14.4,-9.1,-8.6,10.9,11.3,.
O=C(CSc1nnnn1-c1ccccc1)NCCCN1CCCC1=O,.,-5.2,.,-11.1,-16.0,15.4,.
Oc1ccc2ccccc2c1/C=N/Nc1nnc(-c2ncc[nH]2)c2ccccc12,121.5*,33.2,1.7,68.7*,27.3,23.5,65.3*
Cc1nn(-c2ccccc2)c(OC(=O)c2cccs2)c1S(=O)(=O)c1ccccc1,-22.2,30.7,35.8,58.2*,29.4,3.3,51.3*
CCOC(=O)c1c(C=O)c(C)n(Cc2ccc(Cl)cc2)c1C,.,34.3,-2.9,63.0*,29.9,11.0,58.2*
O=C(Cn1nc(Cl)nc1Cl)c1ccc(F)cc1,-21.7,3.0,8.9,4.4,-9.0,-2.5,.
CCC(C)NC(=O)C(NS(=O)(=O)c1ccc2c(c1)c(=O)n(C)c(=O)n2C)c1ccccc1 (stereo not given),11.8,4.4,-15.0,18.3,13.2,2.4,.
O=C(CCCN1C(=O)c2cccc3cccc(c23)C1=O)N1CCN(c2ccc(F)cc2)CC1,0.3,23.8,8.2,40.1,12.9,29.4,.
O=C1C=C(c2ccc3[nH]ccc3c2)C[C@@H](c2ccc(F)cc2)C1,-51.3,24.6,.,53.0*,38.8,4.2,50.5*
COc1cccc(Nc2nc(-c3sc(C)nc3C)cs2)c1,-80.6,29.8,13.1,55.0*,15.1,25.4,45.8*
COCCNC(=S)N/N=C(\C)c1ccc2cc(OC)ccc2c1,-63.7,32.3,16.3,48.7,34.7,14.1,.
Cc1cc(C(=O)N/N=C\c2cc(C(C)(C)C)ccc2O)n[nH]1,18.1,21.4,-0.6,56.0*,32.5,19.2,55.2*
Cc1cc2c(c(C)c1Cl)C(c1ccc3c(c1)OCO3)CC(=O)O2 (stereo not given),-42.6,-7.0,.,45.4,22.4,.,.
Cc1c(O)cc2c(c1O)C(=O)CC(c1ccccc1)O2 (stereo not given),27.9,30.7,0.6,50.8*,38.2,0.1,47.7*
O=C1NC(c2cccc(Br)c2)=N/C1=C\c1ccco1,15.0,30.9,.,56.0*,26.3,6.5,35.5
Cc1cccc(S(=O)(=O)Nc2nc3ccccc3nc2OC(C)C)c1,5.6,39.2,11.9,52.9*,27.9,18.2,49.3*
CC(=O)NC(=S)Nc1ccc([N+](=O)[O-])cc1C,11.4,-0.1,6.4,-0.7,-0.7,16.4,.
CN(C(=O)c1ccco1)c1nnc(C23CC4CC(CC(C4)C2)C3)s1,-4.0,12.5,21.0,55.3*,20.2,18.2,59.0*
SMILES,PfHsp90 yeast 2,TIM10 inh,NALP1 inh,tim23-1 inh,tim10-1 inh,NALP3 yeast inh,tim23-1 conf
Oc1cccc(/C=N/Nc2cccc3cccnc23)c1,2.1,15.0,3.7,53.0*,9.6,30.7,63.3*
O=C(c1ccncc1)N1N=C(c2ccc(Cl)cc2)CC1c1ccccc1O (stereo not given),-14.3,12.0,11.5,31.4,-13.6,16.1,.
Cc1ccccc1C(=O)NCC(=O)OC(C)C(=O)Nc1cccc(S(=O)(=O)N2CCOCC2)c1 (stereo not given),25.0,-3.4,.,8.2,-7.4,19.2,.
O=[N+]([O-])c1sccc1CS(=O)(=O)c1ccccc1,-7.6,-0.3,-8.2,4.2,10.1,26.7,.
CCCc1cc(=O)oc2cc(C)c(CN3CCCC3)c(O)c12,.,32.6,5.5,58.7*,15.6,15.3,58.0*
CCCOc1ccccc1C(=O)N1CCNC(=O)C1CC(=O)OC(C)C (stereo not given),0.3,3.4,6.7,2.6,17.0,1.3,.
Cn1c(=NC(=O)c2ccccc2[N+](=O)[O-])sc2cccc(F)c21,-22.5,-8.9,1.2,97.0*,2.2,13.6,-14.8
Cc1ccc(S(=O)(=O)N2CCCN(S(=O)(=O)c3ccccc3Br)CC2)cc1,3.9,1.7,.,52.2*,22.0,.,24.4
CN(C(=O)c1ccc(NC(=O)Cc2ccc(NC(=O)C3CCCN(C(=O)C4CC4)C3)cc2)cc1)C1CC1 (stereo not given),7.3,0.2,.,5.9,-9.5,2.9,.
Cc1sc2nc(C3CC3)nc(SCC(=O)N3CCc4ccccc4C3)c2c1C,.,22.8,32.7,29.5,37.8,0.5,.
Cc1cc([N+](=O)[O-])ccc1NC(=S)NC(=O)Cc1ccccc1,.,29.6,11.9,50.1*,35.4,37.4,26.8
N#C/C(=C\c1ccccc1)C(=O)NNS(=O)(=O)c1cccc([N+](=O)[O-])c1,-3.9,-0.4,.,14.3,2.9,13.8,.
Cc1c(C(=O)Nc2ccc(C(=O)Nc3ccccc3)cc2)cccc1[N+](=O)[O-],-16.5,5.6,3.3,-2.4,-14.7,0.5,.
C/C(=N\Nc1cc(N2CCCCC2)nc(C)n1)c1ccc(Br)cc1,-2.0,8.4,14.4,56.7*,20.1,22.6,48.5*
O=C1/C(=C/c2cccnc2)CC/C1=C\c1cccnc1,3.5,0.9,27.6,14.1,11.4,1.7,.
Cc1cc(C)nc(N2CCC(C(=O)NNC(=O)c3ccc(Cl)cc3)CC2)n1,-10.8,-3.7,.,-7.1,-4.9,-3.0,.
c1csc(CSc2nnc3sc4ccccc4n23)c1,-35.0,13.8,19.6,53.7*,39.0,16.3,50.3*
Cn1c(SCC(=O)Nc2ccccc2)nc2ccccc2c1=O,32.3,-8.9,3.4,-8.5,-23.3,27.5,.
CC(=O)N1N=C(c2cccc([N+](=O)[O-])c2)OC1(C)c1cccs1 (stereo not given),11.0,-14.7,-19.2,35.9,24.7,11.6,.
CC(C)C(OC(=O)c1cc2sccc2n1C)C(=O)NCC1CCCO1 (stereo not given),2.8,3.4,4.9,15.7,10.4,19.7,.
O=C(NCC1COc2ccccc2O1)c1ccc(NC(=O)c2ccco2)cc1 (stereo not given),-20.8,32.9,20.0,58.4*,36.5,5.8,53.3*
